Screens as filed in PubChem BioAssay.
The list is not random: actives were taken first. Their share in the collection is about 10%.
HP1b chromo inh = inhibitors of HP1-beta chromodomain binding to methylated histone tails; P83916; AlphaScreen HP1-beta / biotin-H3K9me3 peptide binding; Potency, µM (top dose mostly 114 µM), actives largely listed as inhibitors; hit rate 0.56% among 390,000; AID 540317; note: nearly all actives have a fitted effect of over 70% in size
Target sequence (P83916 whole entry, looked up): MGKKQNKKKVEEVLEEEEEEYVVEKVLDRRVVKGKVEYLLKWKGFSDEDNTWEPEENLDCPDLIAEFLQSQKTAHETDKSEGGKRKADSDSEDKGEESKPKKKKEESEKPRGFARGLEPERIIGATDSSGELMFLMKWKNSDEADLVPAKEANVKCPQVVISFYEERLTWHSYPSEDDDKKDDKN
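HP1-beta protein (50 nM final) preincubated 30 min at room temperature with biotinylated H3(1-18)K9me3 peptide (50 nM) in PBS pH 7.4, 0.01% Tween-20, then compound added for 30 min. AlphaScreen streptavidin donor/nickel chelate acceptor beads (10 ug/mL final), 30 min dark, luminescence read.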
BAZ2B inh = blocks human BAZ2B. AlphaScreen BAZ2B-H3K14Ac peptide displacement. hit rate 4.4% among 360,000. Potency, µM (doses to about 114 µM), hits mostly inhibitors. AID 504333; note: nearly all actives have a fitted effect of over 60% in size
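Complex of BAZ2B and biotin-H3K14Ac (50 nM apiece) forms over 30 min at RT, then faces library compounds up to 110 uM for another 30 min; AlphaScreen beads added, 20 min dark incubation, luminescence read.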
CtBP-E1A blk = inhibitors of CtBP/E1A interaction. AlphaScreen GST-E1A/His-CtBP binding, 1536-well; stronger effect = lower value. activity change, % (concentration not given with the values). hit rate 0.49% among 340,000; in the data active = activity change below about -65%; inconclusive = mostly about -30% to -63%
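Protein mix (5X: 125 nM each GST-E1A, His-CtBP) was incubated with pinned compound 2 h at 37 deg C in dark, in 50 mM Tris pH 8.0 buffer with 300 mM NaCl. Glutathione donor and nickel acceptor beads followed; AlphaScreen signal read after 1 h.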
JMJD2A Tudor inh = inhibitors of human JMJD2A Tudor domain; hit rate 4.4% among 390,000; AlphaScreen JMJD2A-Tudor / H3K4me3 peptide binding; AID 504339; Potency, µM (top dose mostly 114 µM), hits mostly inhibitors; note: nearly all actives have a fitted effect of over 50% in size
G9a inh-1 = blocks human histone lysine methyltransferase G9a. Q96KQ7. G9a H3K9 monomethylation, AlphaScreen, 2 h. Potency, µM (doses to about 102 µM), most hits filed as inhibitors. hit rate 8.8% among 350,000; note: nearly all actives have a fitted effect of over 75% in size
Target sequence (Q96KQ7 913-1193 limits assumed): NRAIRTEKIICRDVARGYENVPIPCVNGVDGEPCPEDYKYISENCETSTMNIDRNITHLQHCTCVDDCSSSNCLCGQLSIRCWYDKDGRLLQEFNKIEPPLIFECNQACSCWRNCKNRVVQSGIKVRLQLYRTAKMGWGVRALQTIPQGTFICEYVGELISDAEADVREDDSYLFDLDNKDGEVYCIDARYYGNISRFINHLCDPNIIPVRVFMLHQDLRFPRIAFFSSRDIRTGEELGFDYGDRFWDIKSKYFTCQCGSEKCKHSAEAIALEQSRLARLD
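Chemiluminescent proximity detection of H3K9 monomethylation, read after 10 min bead incubation in the dark. Reaction: 20 nM G9a, 500 nM biotin-H3K9 peptide, 20 uM SAM cofactor, 2 h, room temperature, following 15 min enzyme-compound preincubation.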
Six1-Eya2 blk = Six1/Eya2 interaction inhibition | hit rate 0.56% among 360,000 | Q15475+O00167 | AlphaScreen GST-Six1/His-Eya2 binding, biochemical; stronger effect = lower value | activity change, % (concentration not given with the values); in the data active = activity change below about -65%; inconclusive = mostly about -30% to -63%
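Six1/Eya2 binding was read as AlphaScreen signal after compounds were pinned into GST-Six1 plus His-tagged Eya2 (5X stock 250/500 nM) in pH 8.0 Tris/NaCl/TCEP buffer, beads added, then incubated 1 h, 37 C, dark.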
G9a inh-2 = confirmation of human histone methyltransferase G9a inhibitors. shares compounds with JMJD2A Tudor inh. G9a H3K9 monomethylation, AlphaScreen, 2 h. Potency, µM, usual class: inhibitors. hit rate 89% among 370. AID 588344; note: nearly all actives have a fitted effect of over 65% in size
RGS4 confirm = confirmation of human RGS4 inhibitors; hit rate 80% among 25; RGS4 GAP activity, Transcreener GDP fluorescence polarization; AID 602388; shares compounds with JMJD2A Tudor inh; Potency, µM, most hits filed as inhibitors
A number is an active result; . = inactive; ? = inconclusive; / = no result given; [ ] = another dose, or the depositor's remark. Unless noted, calls come from the whole dose curve; as a rule, active = well fitted curve in the direction sought with a large enough effect; inconclusive = small, poorly fitted or top-dose-only effect, or another doubt; inactive = no such curve, though single readings can be large; an effect the other way counts as inactive or inconclusive.

SMILES	HP1b chromo inh	BAZ2B inh	CtBP-E1A blk	JMJD2A Tudor inh	G9a inh-1	Six1-Eya2 blk	G9a inh-2	others
CCOC(=O)N1CCc2c(sc(NCc3cccc(F)c3)c2C(=O)Nc2ccc(OC)cc2)C1	.	79µM	/	10µM	?	/	2.3
CCOc1ccc(NC(=O)CN(C)C(=O)C2CC(=O)N(c3ccc4c(c3)OCCO4)C2)cc1OCC (configuration not stated)	.	.	.	.	.	.	/
COc1ccc(Cl)cc1NC(=O)c1c(NCc2cccs2)sc2c1CCCC2	.	.	/	?	1.4µM	/	4.1
O=C(Nc1ccc(N2CCCC2)cc1)c1cccc(-c2cc3ccccc3oc2=O)c1	8.9µM	?	.	28µM	1.6µM	?	1.1
CCc1ccc(C(=O)CC2(O)C(=O)N(Cc3ccc(C)cc3)c3ccccc32)cc1 (configuration not stated)	?	10µM	/	39.8µM	5.62µM	/	/	RGS4 confirm=23.8
CCOC(=O)C1=C(CS(=O)(=O)c2c(C)cc(C)cc2C)NC(=O)NC1c1cccc(OC)c1 (configuration not stated)	.	.	/	.	.	/	/
COc1ccc(Br)cc1CN1CCCCCCC1	?	50µM	.	4µM	2.8µM	.	13
Cc1cccc(OCc2nnc(SCC(=O)Nc3cccc(C(=O)N4CCOCC4)c3)o2)c1C	.	.	.	.	2µM	.	5
CCOC(=O)N1CCc2c(sc(NCc3ccc(N(C)C)cc3)c2C(=O)Nc2ccc(OC)cc2)C1	?	22µM	/	14µM	2.8µM	/	3.6
CC(=O)c1c(C)[nH]c(C(=O)NNC(=O)c2ccc(C)cc2)c1C	.	/	.	.	/	.	/
CNC(=O)NC(=O)CSc1ccc(S(=O)(=O)N2CCOCC2)cn1	.	.	.	.	?	.	5
CCn1c(CSc2nnc3ccccn23)nc2cc(C(=O)O)ccc21	.	.	.	.	.	.	/
COc1ccc(-c2noc(-c3ccc(NCCc4ccccc4)c([N+](=O)[O-])c3)n2)cc1	.	.	/	.	?	/	/
Cc1cccc(OCCCC(=O)Nc2ccc(N(C)C)cc2)c1	.	?	.	?	1.8µM	?	0.89
O=C(OCc1ccccc1)c1cccnc1	/	/	/	/	1.41µM	/	2.57
O=C(Nc1ccc(N2CCCC2)cc1)c1ccccc1F	.	?	?	?	1.8µM	.	2.8
CCOC(=O)c1nn(-c2ccc(OC)cc2)c(=O)c2c(N)scc12	.	50µM	.	?	1.1µM	.	4
CCOC(=O)N1CCc2c(sc(NCc3cccs3)c2C(=O)Nc2cc(Cl)ccc2OC)C1	.	.	/	?	1.1µM	/	2.3
Cc1ccc(S(=O)(=O)N2CCN(C(=O)COC(=O)CCOc3cc(C)ccc3C)CC2)c(C)c1	.	/	.	.	/	.	/
Cc1ccc(N(Cc2cc(=O)[nH]c3ccccc23)C(=O)c2ccco2)cc1	.	?	.	.	?	.	22
O=C(NCCN1CCCCC1)c1cc2ccccc2[nH]1	.	.	.	.	?	.	/
Cc1ccc(-c2nc3ccccn3c2Nc2ccc3c(c2)OCO3)o1	?	35µM	/	50µM	7.9µM	/	/	RGS4 confirm=?
COC(=O)c1ccc(OC(=O)C2CC(=O)N(c3ccc(C)cc3C)C2)cc1 (configuration not stated)	.	.	.	.	?	.	28
CCOC(=O)N1CCc2c(sc(NCc3cccc(F)c3)c2C(=O)Nc2ccc(OC)cc2OC)C1	?	?	/	?	?	/	2.5
CCOC(=O)c1ccc(COC(=O)c2ccc3c(c2)-c2ccccc2C3=O)cc1	.	.	.	.	.	.	/
COc1ccccc1CNC(=O)CN1C(=O)c2cccnc2Oc2ccccc21	.	.	/	.	.	/	/
O=C(C[C@H]1C[C@H](C(=O)N2CCOCC2)[C@@]2(CCC3CCCC3)c3[nH]c4cc(-c5ccco5)ccc4c3CCN2C1=O)NCCN1CCOCC1	?	/	.	.	/	.	/
